# Measurements taken from publication PMC7862700, “An all-to-all approach to the identification of sequence-specific readers for epigenetic DNA modifications on cytosine”.
# How the values were obtained:
# Assay in all cases: DAPPL (digital affinity profiling via proximity ligation, sequencing); 10 mM Tris-HCl pH 7.5, 50 mM NaCl, 1 mM DTT, 4% glycerol, room temperature, 30 min; GST-TFs on glutathione beads, 16-mer random dsDNA library, 0.1% formaldehyde crosslink after washing; high values mean tight binding
# [1] = target: T1, FLI1 (Homo sapiens, UniProt Q01543 1-452); settings: protein: recombinant; tags: N-terminal GST; dsDNA, one strand shown
# T1 sequence: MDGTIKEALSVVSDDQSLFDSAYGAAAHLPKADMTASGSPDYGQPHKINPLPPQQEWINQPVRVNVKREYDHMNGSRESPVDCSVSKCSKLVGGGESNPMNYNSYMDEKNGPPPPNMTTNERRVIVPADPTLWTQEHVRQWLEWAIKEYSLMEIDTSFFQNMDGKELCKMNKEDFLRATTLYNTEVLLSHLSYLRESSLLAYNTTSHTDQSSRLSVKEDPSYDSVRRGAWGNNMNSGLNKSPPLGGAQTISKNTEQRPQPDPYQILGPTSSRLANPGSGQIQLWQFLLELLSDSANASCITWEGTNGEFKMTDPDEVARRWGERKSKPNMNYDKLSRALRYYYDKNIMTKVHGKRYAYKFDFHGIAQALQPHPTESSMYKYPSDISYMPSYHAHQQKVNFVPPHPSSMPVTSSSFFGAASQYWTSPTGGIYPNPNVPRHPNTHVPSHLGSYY
# Summary of the method: (§1)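 Beads coated with glutathione captured GST-fused human transcription factors that had been expressed in yeast, and the factors were then given DNA barcodes and pooled with a tag-only sample. The pools were incubated with 200 nmole of a random double-stranded 16-mer DNA library in Tris/NaCl/DTT/glycerol buffer for 30 min at room temperature, washed, crosslinked with 0.1% formaldehyde and proximity-ligated with BsaI/T4 ligase at 37 °C for 1 h. PCR amplification and Illumina NextSeq500 sequencing came last. Binding signal is each hexamer's read frequency for a factor divided by its frequency for the tag-only sample.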
# [2] = target: T2, ELK1 (Homo sapiens, UniProt P19419 1-428); settings: protein: recombinant; tags: N-terminal GST; dsDNA, one strand shown
# T2 sequence: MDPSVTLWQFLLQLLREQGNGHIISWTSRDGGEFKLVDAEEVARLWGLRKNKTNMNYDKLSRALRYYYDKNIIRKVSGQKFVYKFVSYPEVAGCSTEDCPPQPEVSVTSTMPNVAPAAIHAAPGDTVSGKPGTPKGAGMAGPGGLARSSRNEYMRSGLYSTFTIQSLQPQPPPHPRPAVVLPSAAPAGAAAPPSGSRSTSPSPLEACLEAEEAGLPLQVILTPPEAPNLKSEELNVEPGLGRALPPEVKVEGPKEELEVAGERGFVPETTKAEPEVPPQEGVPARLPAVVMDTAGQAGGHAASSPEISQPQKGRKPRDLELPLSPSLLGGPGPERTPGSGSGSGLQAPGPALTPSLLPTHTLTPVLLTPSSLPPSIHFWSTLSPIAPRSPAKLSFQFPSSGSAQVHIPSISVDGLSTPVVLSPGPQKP
# Summary of the method: as §1
# [3] = target: T3, GABPA (Homo sapiens, UniProt Q06546 1-454); settings: protein: recombinant; tags: N-terminal GST; dsDNA, one strand shown
# T3 sequence: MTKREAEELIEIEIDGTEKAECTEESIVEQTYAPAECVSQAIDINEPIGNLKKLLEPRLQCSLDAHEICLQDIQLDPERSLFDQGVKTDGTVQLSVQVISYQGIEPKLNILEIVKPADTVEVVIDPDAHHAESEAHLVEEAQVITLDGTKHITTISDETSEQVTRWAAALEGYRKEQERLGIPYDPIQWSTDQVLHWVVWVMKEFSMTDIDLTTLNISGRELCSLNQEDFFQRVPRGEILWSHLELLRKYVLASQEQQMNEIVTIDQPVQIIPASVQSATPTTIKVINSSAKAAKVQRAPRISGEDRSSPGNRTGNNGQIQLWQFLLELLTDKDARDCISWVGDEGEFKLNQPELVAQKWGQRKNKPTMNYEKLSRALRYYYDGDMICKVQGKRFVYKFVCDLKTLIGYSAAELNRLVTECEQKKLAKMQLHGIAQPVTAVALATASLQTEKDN
# Summary of the method: as §1
# [4] = target: T4, ERG (Homo sapiens, UniProt P11308 1-479); settings: protein: recombinant; tags: N-terminal GST; dsDNA, one strand shown
# T4 sequence: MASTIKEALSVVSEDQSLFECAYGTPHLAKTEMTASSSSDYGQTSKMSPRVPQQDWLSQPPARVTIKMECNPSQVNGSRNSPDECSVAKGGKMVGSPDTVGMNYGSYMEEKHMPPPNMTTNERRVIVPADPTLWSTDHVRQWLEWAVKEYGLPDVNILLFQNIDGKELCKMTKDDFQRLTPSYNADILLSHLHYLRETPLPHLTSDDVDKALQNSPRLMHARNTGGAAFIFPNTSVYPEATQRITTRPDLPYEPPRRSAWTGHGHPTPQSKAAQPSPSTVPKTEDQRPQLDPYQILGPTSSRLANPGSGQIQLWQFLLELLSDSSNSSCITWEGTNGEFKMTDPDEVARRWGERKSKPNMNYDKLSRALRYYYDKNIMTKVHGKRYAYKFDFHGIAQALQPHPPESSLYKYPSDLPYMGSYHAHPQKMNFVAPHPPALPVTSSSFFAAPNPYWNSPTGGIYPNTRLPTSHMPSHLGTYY
# Summary of the method: as §1
# [5] = target: ELF1 (Homo sapiens, UniProt P32519 1-619); settings: protein: recombinant; tags: N-terminal GST; dsDNA, one strand shown
# Summary of the method: as §1
# [6] = target: T5, EHF (Homo sapiens, UniProt Q9NZC4 1-300); settings: protein: recombinant; tags: N-terminal GST; dsDNA, one strand shown
# T5 sequence: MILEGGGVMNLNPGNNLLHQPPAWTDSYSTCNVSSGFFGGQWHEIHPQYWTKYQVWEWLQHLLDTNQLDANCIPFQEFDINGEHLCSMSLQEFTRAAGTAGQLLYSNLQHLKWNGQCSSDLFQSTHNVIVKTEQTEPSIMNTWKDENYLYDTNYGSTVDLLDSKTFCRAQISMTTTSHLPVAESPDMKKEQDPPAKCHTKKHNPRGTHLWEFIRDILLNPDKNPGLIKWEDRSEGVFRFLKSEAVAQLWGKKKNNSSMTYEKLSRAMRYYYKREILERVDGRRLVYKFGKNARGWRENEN
# Summary of the method: as §1
# [7] = target: SPI1 (Homo sapiens, UniProt P17947 1-270); settings: protein: recombinant; tags: N-terminal GST; dsDNA, one strand shown
# Summary of the method: as §1
# [8] = target: SPIB (Homo sapiens, UniProt Q01892 1-262); settings: protein: recombinant; tags: N-terminal GST; dsDNA, one strand shown
# Summary of the method: as §1
# [9] = target: T6, ELK3 (Homo sapiens, UniProt P41970 1-407); settings: protein: recombinant; tags: N-terminal GST; dsDNA, one strand shown
# T6 sequence: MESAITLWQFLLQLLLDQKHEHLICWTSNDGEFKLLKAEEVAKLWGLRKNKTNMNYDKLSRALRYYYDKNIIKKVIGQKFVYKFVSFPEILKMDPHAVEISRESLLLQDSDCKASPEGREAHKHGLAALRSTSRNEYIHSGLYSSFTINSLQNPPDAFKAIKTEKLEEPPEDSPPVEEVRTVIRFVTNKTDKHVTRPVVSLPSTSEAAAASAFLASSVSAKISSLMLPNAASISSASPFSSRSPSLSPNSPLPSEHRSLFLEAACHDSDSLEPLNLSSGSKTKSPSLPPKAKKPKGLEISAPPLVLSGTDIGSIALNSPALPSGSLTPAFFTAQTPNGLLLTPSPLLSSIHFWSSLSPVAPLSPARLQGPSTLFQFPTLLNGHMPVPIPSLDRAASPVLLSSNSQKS
# Summary of the method: as §1
# [10] = target: T7, FEV (Homo sapiens, UniProt Q99581 1-238); settings: protein: recombinant; tags: N-terminal GST; dsDNA, one strand shown
# T7 sequence: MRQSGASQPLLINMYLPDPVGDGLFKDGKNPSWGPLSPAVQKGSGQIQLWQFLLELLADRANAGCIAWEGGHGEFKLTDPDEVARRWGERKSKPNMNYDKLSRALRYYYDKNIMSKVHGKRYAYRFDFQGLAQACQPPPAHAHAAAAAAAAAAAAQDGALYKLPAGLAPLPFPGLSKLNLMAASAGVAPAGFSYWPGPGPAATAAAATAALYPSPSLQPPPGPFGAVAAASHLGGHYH
# Summary of the method: as §1
# [11] = target: ETV5 (Homo sapiens, UniProt P41161 1-510); settings: protein: recombinant; tags: N-terminal GST; dsDNA, one strand shown
# Summary of the method: as §1
# [12] = target: HSF1 (Homo sapiens, UniProt Q00613 1-529); settings: protein: recombinant; tags: N-terminal GST; chain copies: 3; dsDNA, one strand shown
# Summary of the method: as §1
# [13] = target: T8, SPIC (Homo sapiens, UniProt Q8N5J4 1-248); settings: protein: recombinant; tags: N-terminal GST; dsDNA, one strand shown
# T8 sequence: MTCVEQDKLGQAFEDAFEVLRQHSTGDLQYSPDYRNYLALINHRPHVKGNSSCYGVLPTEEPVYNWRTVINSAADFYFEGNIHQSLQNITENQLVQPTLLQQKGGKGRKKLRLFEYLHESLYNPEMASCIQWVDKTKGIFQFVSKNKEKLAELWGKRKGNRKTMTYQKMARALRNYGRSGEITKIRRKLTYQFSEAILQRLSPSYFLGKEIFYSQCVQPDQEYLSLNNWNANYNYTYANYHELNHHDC
# Summary of the method: as §1
# [14] = target: ELF4 (Homo sapiens, UniProt Q99607 1-663); settings: protein: recombinant; tags: N-terminal GST; dsDNA, one strand shown
# Summary of the method: as §1
# [15] = target: T9, ELK4 (Homo sapiens, UniProt P28324-2 1-405); settings: protein: recombinant; tags: N-terminal GST; dsDNA, one strand shown
# T9 sequence: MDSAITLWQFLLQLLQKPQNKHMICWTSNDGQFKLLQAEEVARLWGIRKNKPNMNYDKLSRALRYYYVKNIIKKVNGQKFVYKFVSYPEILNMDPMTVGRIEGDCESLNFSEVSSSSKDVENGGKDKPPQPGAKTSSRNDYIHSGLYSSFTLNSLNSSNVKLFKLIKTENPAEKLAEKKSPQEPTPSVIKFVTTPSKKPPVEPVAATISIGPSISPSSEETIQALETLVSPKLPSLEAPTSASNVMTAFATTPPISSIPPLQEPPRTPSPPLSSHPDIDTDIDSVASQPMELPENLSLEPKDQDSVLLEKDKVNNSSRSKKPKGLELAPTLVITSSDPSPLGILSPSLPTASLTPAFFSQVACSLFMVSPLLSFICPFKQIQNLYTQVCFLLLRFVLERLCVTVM
# Summary of the method: as §1
# [16] = target: T10, ETV2 (Homo sapiens, UniProt O00321 1-342); settings: protein: recombinant; tags: N-terminal GST; dsDNA, one strand shown
# T10 sequence: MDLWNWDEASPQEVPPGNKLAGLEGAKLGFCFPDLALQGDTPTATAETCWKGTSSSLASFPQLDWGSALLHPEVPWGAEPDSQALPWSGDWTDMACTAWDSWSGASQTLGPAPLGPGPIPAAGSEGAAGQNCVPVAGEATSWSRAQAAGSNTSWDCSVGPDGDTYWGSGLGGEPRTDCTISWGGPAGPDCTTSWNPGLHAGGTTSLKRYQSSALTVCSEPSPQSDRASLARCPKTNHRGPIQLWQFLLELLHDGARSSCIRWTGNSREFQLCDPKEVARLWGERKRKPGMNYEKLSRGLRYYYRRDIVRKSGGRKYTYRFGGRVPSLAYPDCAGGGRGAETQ
# Summary of the method: as §1
# [17] = target: T11, ELF3 (Homo sapiens, UniProt P78545 1-371); settings: protein: recombinant; tags: N-terminal GST; dsDNA, one strand shown
# T11 sequence: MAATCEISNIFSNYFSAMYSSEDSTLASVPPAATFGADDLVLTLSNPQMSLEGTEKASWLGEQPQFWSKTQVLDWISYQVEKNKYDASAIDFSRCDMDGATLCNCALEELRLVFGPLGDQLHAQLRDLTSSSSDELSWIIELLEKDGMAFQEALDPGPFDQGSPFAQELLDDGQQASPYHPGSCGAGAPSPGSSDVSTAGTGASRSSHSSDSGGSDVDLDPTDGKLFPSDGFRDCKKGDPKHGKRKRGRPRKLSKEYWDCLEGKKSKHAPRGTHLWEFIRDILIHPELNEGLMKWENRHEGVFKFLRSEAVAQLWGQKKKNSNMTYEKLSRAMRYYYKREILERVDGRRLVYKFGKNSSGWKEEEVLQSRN
# Summary of the method: as §1
# [18] = target: CRX (Homo sapiens, UniProt O43186 1-299); settings: protein: recombinant; tags: N-terminal GST; dsDNA, one strand shown
# Summary of the method: as §1
# [19] = target: ETV1 (Homo sapiens, UniProt P50549 1-477); settings: protein: recombinant; tags: N-terminal GST; dsDNA, one strand shown
# Summary of the method: as §1
# Sequence of ETV1 (P50549 whole entry): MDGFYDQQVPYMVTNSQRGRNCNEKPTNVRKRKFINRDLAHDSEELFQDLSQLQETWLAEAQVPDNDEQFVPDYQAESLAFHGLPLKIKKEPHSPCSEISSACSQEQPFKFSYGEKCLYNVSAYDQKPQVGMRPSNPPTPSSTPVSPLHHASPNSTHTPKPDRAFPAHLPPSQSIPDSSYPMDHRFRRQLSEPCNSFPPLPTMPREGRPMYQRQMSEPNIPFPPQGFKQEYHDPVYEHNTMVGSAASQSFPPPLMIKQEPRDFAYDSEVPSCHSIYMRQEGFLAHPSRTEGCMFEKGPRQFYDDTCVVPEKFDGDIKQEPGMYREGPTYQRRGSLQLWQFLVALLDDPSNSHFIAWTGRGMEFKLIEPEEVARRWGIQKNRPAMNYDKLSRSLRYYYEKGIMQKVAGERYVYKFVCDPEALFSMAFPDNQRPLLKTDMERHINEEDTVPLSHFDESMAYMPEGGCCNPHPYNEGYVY
# Sequence of ELF1 (P32519 whole entry): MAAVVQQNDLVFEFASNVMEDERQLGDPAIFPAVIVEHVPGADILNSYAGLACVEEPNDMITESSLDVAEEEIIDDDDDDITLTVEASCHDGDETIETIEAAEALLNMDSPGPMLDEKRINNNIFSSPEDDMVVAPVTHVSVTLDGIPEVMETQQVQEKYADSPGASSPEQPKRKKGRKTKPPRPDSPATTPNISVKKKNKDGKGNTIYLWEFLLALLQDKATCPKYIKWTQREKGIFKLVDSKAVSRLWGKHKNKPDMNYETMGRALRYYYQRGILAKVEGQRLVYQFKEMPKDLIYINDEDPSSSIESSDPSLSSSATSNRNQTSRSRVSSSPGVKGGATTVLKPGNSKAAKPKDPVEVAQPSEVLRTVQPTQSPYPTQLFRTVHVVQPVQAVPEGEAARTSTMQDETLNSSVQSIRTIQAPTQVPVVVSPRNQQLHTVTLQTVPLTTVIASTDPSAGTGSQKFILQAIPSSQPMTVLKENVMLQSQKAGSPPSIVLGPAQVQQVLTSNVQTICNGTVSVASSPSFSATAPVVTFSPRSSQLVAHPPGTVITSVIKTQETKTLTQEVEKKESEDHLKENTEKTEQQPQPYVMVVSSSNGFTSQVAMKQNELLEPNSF
# Sequence of ETV5 (P41161 whole entry): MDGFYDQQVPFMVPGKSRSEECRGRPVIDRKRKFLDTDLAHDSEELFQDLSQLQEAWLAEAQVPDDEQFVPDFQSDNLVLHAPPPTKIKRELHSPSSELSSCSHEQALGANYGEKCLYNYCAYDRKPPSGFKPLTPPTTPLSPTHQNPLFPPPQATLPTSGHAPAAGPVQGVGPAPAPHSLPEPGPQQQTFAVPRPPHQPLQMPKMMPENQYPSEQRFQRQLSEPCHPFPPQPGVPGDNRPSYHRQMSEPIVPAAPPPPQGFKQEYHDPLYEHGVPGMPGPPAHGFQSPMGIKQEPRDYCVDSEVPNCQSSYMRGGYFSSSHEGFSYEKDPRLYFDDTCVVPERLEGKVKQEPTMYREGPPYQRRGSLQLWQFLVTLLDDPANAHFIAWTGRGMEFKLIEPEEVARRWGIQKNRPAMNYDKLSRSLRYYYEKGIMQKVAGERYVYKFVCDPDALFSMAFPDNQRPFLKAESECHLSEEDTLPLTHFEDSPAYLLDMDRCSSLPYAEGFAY
# Sequence of ELF4 (Q99607 whole entry): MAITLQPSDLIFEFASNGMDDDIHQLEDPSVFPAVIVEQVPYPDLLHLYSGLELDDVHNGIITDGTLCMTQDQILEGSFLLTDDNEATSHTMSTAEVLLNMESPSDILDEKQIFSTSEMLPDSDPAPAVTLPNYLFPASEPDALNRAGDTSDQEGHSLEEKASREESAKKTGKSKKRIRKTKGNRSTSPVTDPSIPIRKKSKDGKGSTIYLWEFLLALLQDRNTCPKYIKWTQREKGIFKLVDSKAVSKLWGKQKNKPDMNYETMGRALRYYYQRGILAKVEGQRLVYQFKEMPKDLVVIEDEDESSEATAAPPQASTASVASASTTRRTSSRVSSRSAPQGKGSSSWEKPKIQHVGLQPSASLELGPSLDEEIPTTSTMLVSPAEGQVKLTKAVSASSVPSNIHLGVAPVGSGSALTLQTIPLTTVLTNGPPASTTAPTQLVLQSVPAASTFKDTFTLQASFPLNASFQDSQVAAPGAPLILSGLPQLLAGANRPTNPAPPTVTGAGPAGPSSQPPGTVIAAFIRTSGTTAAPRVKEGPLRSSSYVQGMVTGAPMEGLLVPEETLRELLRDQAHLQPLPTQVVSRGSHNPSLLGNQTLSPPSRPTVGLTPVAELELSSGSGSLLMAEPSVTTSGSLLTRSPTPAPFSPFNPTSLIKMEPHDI
# Sequence of CRX (O43186 whole entry): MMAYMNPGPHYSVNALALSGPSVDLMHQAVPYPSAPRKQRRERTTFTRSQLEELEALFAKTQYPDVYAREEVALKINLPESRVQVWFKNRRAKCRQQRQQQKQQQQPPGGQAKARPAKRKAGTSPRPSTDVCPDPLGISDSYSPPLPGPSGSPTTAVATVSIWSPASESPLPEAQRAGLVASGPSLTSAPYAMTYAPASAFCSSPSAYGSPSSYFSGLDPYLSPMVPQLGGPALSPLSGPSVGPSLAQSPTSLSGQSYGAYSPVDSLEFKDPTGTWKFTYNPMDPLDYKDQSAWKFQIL
# Sequence of HSF1 (Q00613 whole entry): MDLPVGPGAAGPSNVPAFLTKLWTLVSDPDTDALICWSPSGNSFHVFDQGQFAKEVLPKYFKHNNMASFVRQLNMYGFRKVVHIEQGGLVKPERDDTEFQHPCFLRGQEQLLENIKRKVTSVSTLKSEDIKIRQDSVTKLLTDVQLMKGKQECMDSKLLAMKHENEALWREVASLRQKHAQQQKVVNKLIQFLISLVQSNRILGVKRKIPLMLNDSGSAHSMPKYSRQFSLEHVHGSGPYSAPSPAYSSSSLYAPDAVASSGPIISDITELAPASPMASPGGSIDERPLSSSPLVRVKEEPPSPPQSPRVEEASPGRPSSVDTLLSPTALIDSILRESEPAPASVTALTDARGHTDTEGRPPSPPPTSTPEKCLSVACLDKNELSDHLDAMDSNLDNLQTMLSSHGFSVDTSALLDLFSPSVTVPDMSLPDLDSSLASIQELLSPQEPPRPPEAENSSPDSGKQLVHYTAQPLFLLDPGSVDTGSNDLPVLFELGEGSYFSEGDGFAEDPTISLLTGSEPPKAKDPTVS
# Sequence of SPIB (Q01892 whole entry): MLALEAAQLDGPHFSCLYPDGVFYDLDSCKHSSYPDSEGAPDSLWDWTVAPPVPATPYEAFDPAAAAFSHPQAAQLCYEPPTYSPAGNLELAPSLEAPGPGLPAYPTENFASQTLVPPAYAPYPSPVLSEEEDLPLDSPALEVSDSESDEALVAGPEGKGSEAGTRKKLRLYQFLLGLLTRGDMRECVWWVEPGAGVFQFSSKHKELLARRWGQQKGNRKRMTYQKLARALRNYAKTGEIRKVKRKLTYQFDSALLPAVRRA
sequence,measurement,setting,value
TAAAAA,binding signal,[1],"1.27 fold enrichment (6-mer frequency, TF over GST control)"
same,binding signal,[2],"1.13 fold enrichment (6-mer frequency, TF over GST control)"
same,binding signal,[3],"1.36 fold enrichment (6-mer frequency, TF over GST control)"
same,binding signal,[4],"1.26 fold enrichment (6-mer frequency, TF over GST control)"
same,binding signal,[5],"1.26 fold enrichment (6-mer frequency, TF over GST control)"
same,binding signal,[6],"1.29 fold enrichment (6-mer frequency, TF over GST control)"
same,binding signal,[7],"1.53 fold enrichment (6-mer frequency, TF over GST control)"
same,binding signal,[8],"1.35 fold enrichment (6-mer frequency, TF over GST control)"
same,binding signal,[9],"1.32 fold enrichment (6-mer frequency, TF over GST control)"
same,binding signal,[10],"1.29 fold enrichment (6-mer frequency, TF over GST control)"
same,binding signal,[11],"1.3 fold enrichment (6-mer frequency, TF over GST control)"
same,binding signal,[12],"1.56 fold enrichment (6-mer frequency, TF over GST control)"
same,binding signal,[13],"1.34 fold enrichment (6-mer frequency, TF over GST control)"
same,binding signal,[14],"1.45 fold enrichment (6-mer frequency, TF over GST control)"
same,binding signal,[15],"1.34 fold enrichment (6-mer frequency, TF over GST control)"
same,binding signal,[16],"1.4 fold enrichment (6-mer frequency, TF over GST control)"
same,binding signal,[17],"1.33 fold enrichment (6-mer frequency, TF over GST control)"
same,binding signal,[18],"1.82 fold enrichment (6-mer frequency, TF over GST control)"
same,binding signal,[19],"1.26 fold enrichment (6-mer frequency, TF over GST control)"
